# According to PubChem BioAssay (Tox21):
# Inconclusive results are not listed. Activity calls are given as the source filed them. Calls follow the shape of the dose curve; as a rule, active = well fitted cell-killing curve with a large enough effect in the repeat runs; inconclusive = weak or mixed curves; inactive = flat fitted curve, though single readings scatter.
# Experiment: qHTS RealTime-Glo MT Cell Viability Assay in HepG2 cells - 24 hour (AID 1224867); also: nearly all actives have a fitted effect of over 50% in size
# Details: RealTime-Glo luminescence; series mostly up to 76.8 µM
# Description: U.S. Tox21 Program National Center for Advancing Translational Sciences [NCATS] NIH Chemical Genomics Center [NCGC] U.S. Environmental Protection Agency [EPA] National Institutes of Environmental Health Sciences [NIEHS] National Toxicology Program [NTP] U.S. Food and Drug Administration [FDA] Tox21 Assay Overview: Measure of cell viability is critical in the cell-base assay. Analysis of cell viability is necessary for the characterization of cell responses to cytotoxic drugs and environmental stress. A RealTime-Glo MT Cell Viability Assay to monitor cell viability in real time of continues cell culture during 40 hours of compound treatment was used to screen Tox21 10K library compounds in HepG2 cells. The RealTime-Glo MT Cell Viability Assay is a nonlytic, homogeneous, bioluminescent method to measure cell viability in real time using a simple, plate-based method. The assay involves adding NanoLuc luciferase and a cell-permeant prosubstrate to cells in culture. Viable cells reduce the proprietary prosubstrate to generate a substrate for NanoLuc luciferase. This substrate diffuses from cells into the surrounding culture medium, where it is rapidly used by the NanoLuc Enzyme to produce a luminescent signal. The signal correlates with the number of viable cells, making the assay well suited for cytotoxicity studies.
# Tox21 Assay Protocol Summary: The mixture of HepG2 cell suspension and reagents were dispensed at 600cells/6 ul/well in 1536-well tissue culture treated black solid bottom plates using a Multidrop dispenser. After the assay plates were incubated at a 37 C/5% CO2 incubator for 5 hours, 23 nL of compounds dissolved in DMSO, positive and negative controls was transferred to the assay plate by a pintool work station. The plates were incubated at 37 C for 40 hours. The luminescence intensity were measured at 0h, 8h, 16h, 24h, 32h and 40h time points using ViewLux plate reader during compound treatment.
row,SMILES,outcome
1,C/C=C1/CC2C=CC1C2 (stereo not given),inactive
2,ON=C1CCCCC1,inactive
3,CN(C)CCC(c1ccc(Cl)cc1)c1ccccn1 (stereo not given),inactive
4,COS(C)(=O)=O,inactive
5,c1c[nH]cn1,inactive
6,NNc1nncc2ccccc12,inactive
7,C[C@H]1C[C@@H]2[C@H]([C@@H](O)C[C@@]3(C)[C@H]2CC[C@]3(O)C(=O)CO)[C@@]2(C)C=CC(=O)C=C12,inactive
8,CCCCCC/C(C=O)=C\c1ccccc1,inactive
9,OCCOCCN1CCN(C2=Nc3ccccc3Sc3ccccc32)CC1,inactive
10,O=C(O)c1ccc2c(c1)C(=O)OC2=O,inactive
11,CCCC(C)=O,inactive
12,CCCCOC(=O)COc1ccc(Cl)cc1Cl,inactive
13,c1ccc2scnc2c1,inactive
14,CCC(O)OCCCOC (stereo not given),inactive
15,C=C(C)C(=O)Nc1ccc(Cl)c(Cl)c1,inactive
16,CC(=O)Nc1cccc(O)c1,inactive
17,O=C(CC(C(=O)OC1CCCCC1)S(=O)(=O)O)OC1CCCCC1 (stereo not given),inactive
18,CCCCCCCCCCCCc1ccccc1,inactive
19,Nc1cc([N+](=O)[O-])ccc1O,inactive
20,Cc1ccc(S(N)(=O)=O)cc1,inactive

row,SMILES,outcome
1,Cc1cccnc1,inactive
2,OCCOCCOCCO,inactive
3,C=CCOC(=O)c1ccccc1C(=O)OCC=C,inactive
4,CC1=C(C)S(=O)(=O)CCS1(=O)=O,inactive
5,Cc1cccc(O)c1,inactive
6,CC(=O)OCC(=O)[C@@]12N=C(C)O[C@@H]1C[C@H]1[C@@H]3CCC4=CC(=O)C=C[C@]4(C)[C@H]3[C@@H](O)C[C@@]12C,inactive
7,CCCCCCCCCC,inactive
8,CCCSc1ccc2nc(NC(=O)OC)[nH]c2c1,inactive
9,CCCCCCCCC/C=C/CC1CC(=O)OC1=O (stereo not given),inactive
10,CN(C)CCC(c1ccccc1)c1ccccn1 (stereo not given),inactive
11,C=C(C)C(=O)O[C@H]1C[C@@H]2CC[C@@]1(C)C2(C)C,inactive
12,O=C(O)CCCC[C@@H]1SC[C@@H]2NC(=O)N[C@@H]21,inactive
13,Fc1ccc(Br)cc1,inactive
14,O=C(O)[C@H](O)[C@@H](O)[C@H](O)[C@H](O)CO,inactive
15,CC[C@H](C)C(=O)O[C@H]1C[C@@H](C)C=C2C=C[C@H](C)[C@H](CC[C@@H]3C[C@@H](O)CC(=O)O3)[C@H]21,inactive
16,Cc1cnc(C(=O)NCCc2ccc(S(=O)(=O)NC(=O)NC3CCCCC3)cc2)cn1,inactive
17,CC1CCC2CC1C2(C)C (stereo not given),inactive
18,CC(=O)c1ccccc1,inactive
19,CC1CCC(C(C)C)C(O)C1 (stereo not given),inactive
20,O=c1[nH]c(=O)n([C@H]2CCCO2)cc1F,inactive
